# Screens deposited in PubChem by The Scripps Research Institute Molecular Screening Center.
# Only some compounds are listed: those with a hit (about 4.8% of all), similar ones and a draw of the others.
# hgDAF12 agonist: activates the H. glycines DAF-12 receptor ligand-binding domain | AID 687014 | activation, % at 6.8 µM | 370,000 tested, 1.8% active | HEK293 GAL4-hgDAF12 UAS-luciferase reporter, agonist luminescence; normalized to butyrate control;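 active = activation above a cutoff set at the mean of all screened compounds plus 3 SD, cut at about 10% in these data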;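 note: 0% = DMSO wells and 100% = sodium butyrate wells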
# ssDAF12 agonist: activators of S. stercoralis DAF-12 nuclear receptor; 370,000 tested, 1% active; activation, % at 6.8 µM; HEK293 ssDAF-12/GRIP1 lit1-tk-luc reporter, luminescence; % of 3 µM dafachronic acid response;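 active = activation above the mean over all tested compounds plus 3 SD, cut at about 0.9% in these data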;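 note: 0% = DMSO-only wells and 100% = 3 µM delta7-dafachronic acid wells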
# SMARCA2 activ: increases SMARCA2 function in MMTV reporter cells | 370,000 tested, 1% active | MG213 cells, MMTV-luciferase reporter, dexamethasone, overnight | AID 652017 | activation, % at 9.1 µM; in the data active = activation above about 7.8%;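 note: 0% = vehicle wells and 100% = reference activator wells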
# DAX1 inh-1: blocks DAX1 repression of SF-1 activated StAR promoter; HEK293T StAR-luciferase reporter, SF-1/DAX-1 repression relief; 370,000 tested, 1.1% active; AID 652010; inhibition, % at 6.8 µM;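 active = inhibition above the mean over all tested compounds plus 3 SD, cut at about 3.6% in these data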;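 note: 0% = DAX-1 cells with DMSO and 100% = cells lacking DAX-1 with DMSO; higher inhibition means more luminescence from relief of DAX-1 repression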
# hcDAF12 agonist: activators of H. contortus DAF-12 nuclear receptor. HEK293 hcDAF-12 lit1-tk-luc reporter, luminescence; 0% DMSO, 100% Δ7-dafachronic acid. activation, % at 6.8 µM. 370,000 tested, 1.4% active. AID 652067;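 active = activation above the mean of all tested compounds plus 3 SD, cut at about 5.5% in these data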;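 note: 100% = response to 3 µM Δ7-dafachronic acid high control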
# DAX1 inh-2: inhibits human nuclear receptor DAX1; P51843; HEK293 Gal4-DAX1 luciferase reporter, luminescence; inhibition, % at 6.75 µM; 340,000 tested, 0.99% active;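 active = inhibition above the mean over all tested compounds plus 3 SD, cut at about 4.2% in these data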;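 note: 0% = DAX1-transfected cells with DMSO and 100% = empty-vector control cells with DMSO; inhibition shows as a rise in luminescence from relieved DAX1 repression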
# Target sequence (P51843 207-470 limits assumed): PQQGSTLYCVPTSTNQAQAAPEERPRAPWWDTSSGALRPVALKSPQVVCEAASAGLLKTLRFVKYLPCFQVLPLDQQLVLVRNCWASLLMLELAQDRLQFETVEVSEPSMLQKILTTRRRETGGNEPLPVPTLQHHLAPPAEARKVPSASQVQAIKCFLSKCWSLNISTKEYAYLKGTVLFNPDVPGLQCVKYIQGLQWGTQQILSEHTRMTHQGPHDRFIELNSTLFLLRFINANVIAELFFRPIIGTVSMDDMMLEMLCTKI
# * hit, by the source's call; · = no result given.
SMILES,hgDAF12 agonist,ssDAF12 agonist,SMARCA2 activ,DAX1 inh-1,hcDAF12 agonist,DAX1 inh-2
COc1ccc(-c2nnc(SCC(=O)N3CCCC3)o2)c(OC)c1,12*,-1,0,1,2,1
CC1CCCC(NS(=O)(=O)c2cccc3nsnc23)C1C (stereo not drawn),5,-1,-1,-1,0,0
CC(=O)NS(=O)(=O)c1ccc(NC(=O)c2ccccn2)cc1,2,0,-1,0,1,1
O=C(CNC(=O)C12CC3CC(CC(C3)C1)C2)N1CCCC(C(F)(F)F)C1 (stereo not drawn),1,-1,1,0,2,-1
CCc1ccccc1NC(=O)C1COc2ccccc2O1 (stereo not drawn),0,-1,-2,1,0,3
Cc1ccc(SCC(=O)c2ccc[nH]2)cc1,11*,-1,5,0,0,1
CC(C)CN1C(=O)C(=O)N(CC(=O)N(C)CC(=O)Nc2ccc(Cl)c(C(F)(F)F)c2)C1=O,0,-1,0,-1,-1,1
COc1ccc(Cl)cc1NC(=O)COC(=O)CCc1cc(OC)c(OC)c(OC)c1,-3,-2,-3,0,-2,0
CC(C)C(c1nnnn1CCc1ccccc1)N1CCSCC1 (stereo not drawn),1,-1,-2,0,-1,-2
Cc1ccc(Cl)cc1NC(=S)NN,2,0.9*,-2,0,2,·
CC(=O)Nc1ccc(NC(=O)CSc2ccc(C)cc2)cc1,1,-1,4,0,-1,0
COC(=O)[C@@]12C[C@@H](CC(=O)NCCCN3CCCC3=O)C(=O)N(CCc3ccc(OC)c(OC)c3)C1=CCC(C)(C)C2,-4,-1,0,3.8*,1,·
CC(/C=C/c1ccccc1)=N/O,-1,-1,0,0,2,0
Oc1[nH]c2ccccc2c1N=Nc1ccccc1Cl,7,2.5*,1,2,4,3
O=C(Nc1c(C(=O)O)[nH]c2ccccc12)NC1CCCCC1,6,1.2*,3,-1,3,1
CC(C)CCN(C)C1CCN(C(=O)Nc2ccccc2)CC1,4,-1,7.8*,1,1,·
N/C(=N\OC(=O)c1ccc([N+](=O)[O-])cc1Cl)c1ccccn1,9,1.1*,1,0,6.1*,-7
CC1CCN(C(=O)COC(=O)c2ccc3c(c2)C(=O)N(Cc2ccco2)C3=O)CC1,-3,-1,-1,0,2,0
Cc1ccc(-c2noc(C3CCCN(C(=O)c4ccccc4)C3)n2)o1 (stereo not drawn),3,-1,0,1,1,0
O=S1(=O)N[C@H](Cc2ccccc2)COc2cc(Br)ccc21,2,-1,-4,3,-3,·
Cc1ccc(OCc2nc(-c3ccccc3)no2)cc1,9,0,4,1,2,4.8*
CCN(CCn1cccn1)C(=O)c1ccc(OC2CCN(C(=O)CCOC)CC2)cc1,0,-1,-4,0,-1,0
CCCCn1c2ccc(F)cc2c2nnc(SCCN3CCOCC3)nc21,-4,-1,3,0,-2,-1
COc1cc(C)c(NC(=O)C2CCN(S(=O)(=O)c3cccs3)CC2)cc1OC,0,-1,-2,1,-2,3
CC(C)(C)c1ccc(C(=O)NCCN2CCCC2)cc1,2,1.1*,1,0,1,1
SMILES,hgDAF12 agonist,ssDAF12 agonist,SMARCA2 activ,DAX1 inh-1,hcDAF12 agonist,DAX1 inh-2
Cc1ccc(CNC(=O)C2CCC(=O)N(CCc3ccc(Cl)cc3)C2)s1 (stereo not drawn),2,1.1*,0,-1,-1,1
Brc1ccccc1CN1CCN(Cc2c[nH]c3ccccc23)CC1,-1,-1,-1,-1,4,·
c1ccc2sc(NC3=NCN(C4CCCCCC4)CN3)nc2c1,1,1.5*,1,0,3,-1
Nc1nc(-c2ccccc2)c(N=Nc2ccccc2Cl)s1,5,-1,-4,-1,5.8*,-1
Cc1nc2c(ncn2-c2ccccc2)c(=O)n1NC(=O)CN1CCCCC1,3,-2,-4,0,0,4.5*
c1ccc(-n2cnnc2SCc2nc3ccccc3s2)cc1,7,1.0*,4,1,5,3
COc1ccc(NC(=O)CC2SC(N3CCOCC3)=NC2=O)cc1OC (stereo not drawn),0,-1,-1,0,-2,1
O=C(Nc1nccs1)c1cc2c(s1)-c1ccccc1OC2,10*,0,1,3,5,2
Cc1ccc(NC2=C/C(=N/S(=O)(=O)c3cccs3)c3ccccc3C2=O)cc1,7,0,-7,0,5.8*,0
Cc1cccc(NC(=O)c2cc([N+](=O)[O-])ccc2Cl)c1O,7,0,-1,-2,6.3*,1
COc1ccc(NC(C)=O)cc1NC(C)C(=O)Nc1ccccc1F (stereo not drawn),-2,-1,-4,0,1,5.7*
CCOC(=O)N1CCN(C(=O)c2cc(COc3ccc(Cl)cc3OC)on2)CC1,-3,-1,3,0,0,-1
CCOC(=O)C1=CCN(S(=O)(=O)c2ccccc2F)C1c1cccc(C)c1 (stereo not drawn),0,-1,0,1,-2,·
CCOC(=O)c1sc(NC(=O)c2ccco2)nc1-c1ccccc1,1,-2,7.9*,1,1,0
C#CCOCCOCCOCCNc1nc(N2CCN(C(=O)C([C@@H](C)CC)n3cc(C(N)CO)nn3)CC2)nc(N2CCN(C(=O)C([C@@H](C)CC)n3cc(C(N)COC(=O)C(F)(F)F)nn3)CC2)n1 (stereo partly drawn),-1,-1,1,0,1,·
O=C(CN1CCOc2ccccc21)NC1CCCCCCC1,-1,1,1,0,5.8*,4.8*
COc1cc(NC(=O)CSc2nnc3c(C)cc4cc(C)cc(C)c4n23)c(C(=O)O)cc1OC,11*,0,-3,0,1,-1
Cc1ccc(Cl)cc1NC(=O)CCC(=O)O,4,-2,-1,0,-1,5.0*
O=C(CCN1C(=O)C2C3CCC(C3)C2C1=O)Nc1ccccc1C(F)(F)F (stereo not drawn),4,6.0*,-1,0,-1,2
CCCN=C1N(C)C[C@@H]2[C@@H]3C(=O)N(Cc4ccccc4)C(=O)[C@@H]3[C@](CC)(C(=O)OC)N12,4,-1,2,-2,0,0
O=c1[nH]c(-c2cccnc2)nc2sc(-c3ccccc3)cc12,5,-2,-2,1,-1,3
O=C1Nc2ccccc2CCC1Sc1nnc(-c2ccc(Cl)cc2)s1 (stereo not drawn),0,-1,1,0,-1,-1
N/C(=N\OC(=O)c1cc(Cl)ccc1Cl)c1cccnc1,2,1,-1,0,6.3*,0
